We go through 26 compounds from PubChem BioAssay (EPA / NIEHS).

Activity calls are given as the source filed them. The calls were made as follows: active = hit-call score of the fitted dose curve at least 0.9, where 1 is the maximum; inactive = score below 0.9.

The assay can be described thus: CEETOX_H295R_OHPREG: CeeTox H295R High-throughput Steroidogenesis Assay for OH-Pregnenolone (OHPREG) (AID 2283434). Conditions: actives raise or lower the signal. The procedure: CEETOX_H295R is a cell-based, multiplexed-readout assay that uses H295R, a human adrenal gland cell line, with measurements taken at 48 hours after chemical dosing in a 96-well plate.CEETOX_H295R_OHPREG is one of 23 assay component(s) measured or calculated from the CEETOX_H295R assay. It is designed to make measurements of hormone induction, a form of inducible reporter, as detected with […] by HPLC-MS-MS technology.Data from the assay component CEETOX_H295R_OHPREG was analyzed into 1 assay endpoint. This assay endpoint, CEETOX_H295R_OHPREG, was analyzed with bidirectional fitting relative to DMSO as the negative control and baseline of activity. Using a type of inducible reporter, gain or loss-of-signal activity using HPLC-MS-MS was used to understand synthesis of 17alpha-hydroxypregnenolone in H295R cell line at 48hr of chemical exposure. To generalize the intended target to other relatable targets, this assay endpoint is annotated to the steroid hormone intended target family, where the subfamily is progestagens.
Cell culture and media preparation procedures were conducted in accordance with OECD Test No. 456 guidelines, with minor modifications. H295R cells (ATCC CRL-2128) were expanded for 5 passages and frozen in batches in liquid nitrogen. Prior to the steroidogenesis assay, H295R cells were thawed and passed at least 4 times. The maximum passage was 10. Cells were maintained in a 1:1 mixture of DMEM/F12 supplemented with 5ml/L ITS+ Premix (BD Bioscience) and 12.5 ml/L Nu-Serum (BD Bioscience). After seeding cells into 96-well plates at 50-60% confluency, cells were allowed to adhere overnight. Prior to chemical testing, culture medium was replaced with 175 uL medium containing 10 uM forskolin to stimulate steroidogenesis for 48 hours. Following prestimulation, forskolin medium was replaced with medium containing test chemical solubilized in DMSO (ensuring a final concentration of 0.1% DMSO). Test chemicals were incubated for 48 hours, then the medium was removed and split into 2 vials containing approximately 75uL each, and stored at -80 C prior to hormone analysis. For steroid quantification, media samples were shipped to OpAns, LLC (Durham, NC) on dry ice, and samples were thawed to room temperature prior to liquid-liquid extraction. Steroid hormones were extracted from media samples using methyl tertbutyl ether (MTBE). An extra derivatization with dansyl chloride was included for estrogen (estrone and estradiol) detection only. Steroid hormones were separated by HPLC, eluted using a reverse phase C18 gradient with electrospray positive ionization, followed by quantification by tandem mass spectrometry (MS/MS). Data were acquired on a MassHunter Workstation Acquisition version B03.01 (Agilent Technologies, Inc.) and processed using MassHunter Quantitative Analysis for QQQ. Accuracy was determined for each hormone analyte from 3 standards to determine upper and lower limits of quantification (ULOQ and LLOQ, respectively) using a 7-point standard curve. Precision and accuracy of the extraction and quantification methods were calculated as the percent relative standard deviation (%RSD) of the spiked standards and percent spiked standard recovered, respectively. The goal was to achieve 100% accuracy (i.e., recover all spiked-in standard at quantification with minimal loss during run time) and good precision (i.e., have %RSD <15% to ensure reproducibility). Test medium was removed following chemical exposure, and cell viability was evaluated in the same wells by MTT. MTT procedures were as follows: after removal of test medium, 500 uL of 0.5 mg/ml of 3-[4,5-dimethylthiazol-2-y]2,5-diphenyltetrazoliumbromide solution was added to the cells. Following a 4-hour incubation at 37 C and 5% CO2 to allow formazan-crystal formation, the MTT solution was removed and blue formazan salt crystals were solubilized using 500uL anhydrous isopropanol with shaking for 20 minutes. […]
For `Oc1ccc2ccccc2c1`, the compound was called inactive.
In the case of `O=C(O)Cn1c(=O)n(Cc2ccc(Br)cc2F)c(=O)c2ccc(Cl)cc21`, the result was inactive.
With `CCCCOC(=O)c1ccc(O)cc1`, the compound was classed as inactive.
On the same count and under the same terms, to `NC(=O)c1nc(-c2cccc(-c3cc(F)ccc3OCC(F)(F)C(F)(F)F)c2)n[nH]1` belongs “inactive”.
The same measure, in the same setting: to `CC(C)(C)c1cc(/C=C2\SC(N)=NC2=O)cc(C(C)(C)C)c1O` belongs “inactive”.
For the compound `C[C@]12CC[C@@H]3c4ccc(O)cc4CC[C@H]3[C@@H]1CC[C@H]2O`, the AC50 (usually the concentration at which the activity in the assay is half-maximal) was 1220 nM (active).
Regarding `CCCCCCCC[Si](OCC)(OCC)OCC`, the compound was called inactive.
As for `CC(=O)N1CCN(c2ccc(OC[C@H]3CO[C@](Cn4ccnc4)(c4ccc(Cl)cc4Cl)O3)cc2)CC1`, the AC50 was 1420 nM (active).
Turning to `CN1C(=O)N(c2ccccc2Br)Cc2cnc(Nc3ccc4c(c3)OCC(CO)O4)nc21` (stereo unspecified), the call was inactive.
In the case of `Clc1ccccc1C(c1ccccc1)(c1ccccc1)n1ccnc1`, the AC50 was 8.09 nM (active).
In the case of `O=C1CCC(C2CCCCC2)CC1`, the AC50 was 80400 nM (active).
In the case of `Cc1cc2c(cc1C(F)(F)F)N(C(=O)Nc1ccc(Oc3cccnc3C)nc1)CC2`, the AC50 was 495 nM (active).
Regarding `Cc1c2ccccc2c(C)c2c1ccc1ccccc12`, the compound was classed as inactive.
Consider `Cc1ccc2oc(CN(Cc3ccccc3)C(=O)Nc3c(F)cc(F)cc3F)c(-c3ccc(Cl)cc3)c2c1`, for which the outcome was inactive.
Turning to `CO[C@H]1/C=C/O[C@@]2(C)Oc3c(C)c(O)c4c(O)c(c(/C=N/N5CCN(C)CC5)c(O)c4c3C2=O)NC(=O)/C(C)=C\C=C\[C@H](C)[C@H](O)[C@@H](C)[C@@H](O)[C@@H](C)[C@H](OC(C)=O)[C@@H]1C`, the compound was classed as inactive.
With `CCCCCCCCN(C)CCCCCCCC`, the compound was classed as inactive.
For the compound `COc1cccc([C@H](O)C2CCN(CCc3ccc(F)cc3)CC2)c1OC`, the AC50 was 1810 nM (active).
For the compound `CCCCCCCCOC(=O)c1cc(O)c(O)c(O)c1`, the compound was classed as inactive.
As for `Cc1oc2c(NC(=O)c3c(Cl)cccc3Cl)cccc2c1C(C)(C)O`, the AC50 was 1420 nM (active).
With `CC(C)(c1cc(Br)c(O)c(Br)c1)c1cc(Br)c(O)c(Br)c1`, the compound was classed as inactive.
Regarding `C[C@]12CC[C@@H]3c4ccc(O)cc4CC[C@H]3[C@@H]1CCC2=O`, the AC50 is 1600 nM (active).
As to `Clc1cc(Cl)c2c(c1)N=C1CCCCCN1C2`, the compound was called inactive.
For the compound `O=C(Nc1ccc(Cl)cc1)Nc1ccc(Cl)c(Cl)c1`, the half-maximal activity concentration (AC50) was 500 nM (active).
On to `OC12N=C(c3ccccc3)SC1Cc1cc(Cl)ccc12` (stereo unspecified), for which the result was inactive.
Same read-out and setting: to `CCCCCCCCCCCC[N+](C)(C)C` belongs “inactive”.
On to `O=C1c2ccccc2C(=O)N1CCc1noc(-c2ccc(CN3CCCCCC3)s2)n1`, for which the AC50 is 4810 nM (active).
